{"source": "ChEMBL document CHEMBL2218924", "about": "“A broad activity screen in support of a chemogenomic map for kinase signalling research and drug discovery” (Biochem J, 2013)", "data": [{"target": "Serine/threonine-protein kinase Chk2 (Homo sapiens) (UniProt O96017)", "sequence (O96017 whole entry)": "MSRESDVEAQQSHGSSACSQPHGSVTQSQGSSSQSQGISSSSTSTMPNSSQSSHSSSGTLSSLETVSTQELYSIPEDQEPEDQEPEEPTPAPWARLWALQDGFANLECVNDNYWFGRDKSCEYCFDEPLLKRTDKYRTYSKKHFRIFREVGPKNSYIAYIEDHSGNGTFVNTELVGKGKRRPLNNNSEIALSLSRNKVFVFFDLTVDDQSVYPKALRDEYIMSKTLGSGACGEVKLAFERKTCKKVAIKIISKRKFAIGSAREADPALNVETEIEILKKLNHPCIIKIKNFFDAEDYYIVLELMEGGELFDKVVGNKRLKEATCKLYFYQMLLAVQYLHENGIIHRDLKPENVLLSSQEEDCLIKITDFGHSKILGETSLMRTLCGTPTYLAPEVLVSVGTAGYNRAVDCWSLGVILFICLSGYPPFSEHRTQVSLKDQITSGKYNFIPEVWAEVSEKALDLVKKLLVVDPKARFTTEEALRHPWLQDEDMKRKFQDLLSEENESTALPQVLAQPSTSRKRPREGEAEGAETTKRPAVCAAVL", "details": "at 1 µM", "units": {"residual activity": "%"}, "values": [{"smiles": "Nc1n[nH]c2nnc(-c3c(-c4ccccc4)nn4ccccc34)cc12", "residual activity": 98}, {"smiles": "Cc1nc2cc3nc(-c4cccs4)cnc3cc2n1C", "residual activity": 86}, {"smiles": "N#Cc1cnc2cnc(NCc3cccnc3)cc2c1Nc1ccc(F)c(Cl)c1", "residual activity": 49}, {"smiles": "Nc1nc(Nc2ccc(S(N)(=O)=O)cc2)nn1C(=S)Nc1c(F)cccc1F", "residual activity": 4}, {"smiles": "Oc1ccc(-c2nc(-c3ccc(F)cc3)c(-c3ccncc3)[nH]2)cc1", "residual activity": 89}, {"smiles": "Cn1nc2c3c(cccc31)C(=O)c1ccccc1-2", "residual activity": 75}, {"smiles": "COc1cccc(-c2cc(=O)c3ccccc3o2)c1N", "residual activity": 85}, {"smiles": "CC[n+]1c(/C=C/N(C)c2ccccc2)n(-c2ccccc2)c2ccc(-c3nc4ccccc4s3)cc21", "residual activity": 92}, {"smiles": "O=[N+]([O-])c1ccc(-c2nc(-c3ccc(F)cc3)c(-c3ccncc3)[nH]2)cc1", "residual activity": 97}, {"smiles": "COc1cc2ncc(-c3ccccc3)nc2cc1OC", "residual activity": 86}, {"smiles": "CCC(=O)Nc1ccc2ncnc(Nc3cccc(Br)c3)c2c1", "residual activity": 95}, {"smiles": "CCOc1cc2ncnc(Nc3cccc(Br)c3)c2cc1OCC", "residual activity": 91}, {"smiles": "c1ccc(-c2n[nH]c3c2oc2ccccc23)cc1", "residual activity": 85}, {"smiles": "Nc1ccc2ncnc(NCCc3ccc(Oc4ccccc4)cc3)c2c1", "residual activity": 52}, {"smiles": "CN(C)c1ccc(/C=C2\\C(=O)Nc3ccccc32)cc1", "residual activity": 73}, {"smiles": "O=Nc1c(-c2c(O)[nH]c3ccccc23)[nH]c2ccccc12", "residual activity": 13}, {"smiles": "Cc1cncc2cccc(S(=O)(=O)N3CCCN(C(=O)CN)C[C@H]3C)c12", "residual activity": 80}, {"smiles": "O=C(Nc1cccc(Nc2nccc(Nc3cccc(C(F)(F)F)c3)n2)c1)C1CC1", "residual activity": 81}, {"smiles": "CO[C@H]1C[C@@H]2CC[C@@H](C)[C@@](O)(O2)C(=O)C(=O)N2CCCC[C@H]2C(=O)O[C@H]([C@H](C)C[C@@H]2CC[C@@H](O)[C@H](OC)C2)CC(=O)[C@H](C)/C=C(\\C)[C@@H](O)[C@@H](OC)C(=O)[C@H](C)C[C@H](C)/C=C/C=C/C=C/1C", "residual activity": 98}, {"smiles": "CCN(CC)C(=O)c1ccc(Nc2nc(OCC3CCCCC3)c3nc[nH]c3n2)cc1", "residual activity": 55}, {"smiles": "Oc1c2ccccc2c2c3c(cccc13)N=N2", "residual activity": 29}, {"smiles": "N#CC(C#N)=C(N)/C(C#N)=C/c1ccc(O)cc1", "residual activity": 88}, {"smiles": "O=C1NC(=O)/C(=C\\c2ccc3nccnc3c2)S1", "residual activity": 78}, {"smiles": "Cc1cc(Nc2nc(-c3ccccc3)nc3ccccc23)n[nH]1", "residual activity": 22}, {"smiles": "COc1ccc(OC)c2c(=S)c3ccccc3[nH]c12", "residual activity": 106}, {"smiles": "O=c1c2ccccc2[nH]c(=S)n1CCN1CCC(=C(c2ccc(F)cc2)c2ccc(F)cc2)CC1", "residual activity": 93}, {"smiles": "Cn1cc(/C=C2\\C(=O)Nc3ccc(S(N)(=O)=O)cc32)c2ccccc21", "residual activity": 4}, {"smiles": "CC(C)n1cnc2/c(=N/c3cccc(Cl)c3)nc(NCCO)[nH]c21", "residual activity": 64}, {"smiles": "COc1cc2ncnc(N3CCN(C(=O)Nc4ccc(Oc5ccccc5)cc4)CC3)c2cc1OC", "residual activity": 96}, {"smiles": "O=c1cc(-c2cccc3c2Sc2ccccc2S3)oc(N2CCOCC2)c1", "residual activity": 106}, {"smiles": "CN(C)CCCn1cc(C2=C(c3c[nH]c4ccccc34)C(=O)NC2=O)c2ccccc21", "residual activity": 52}, {"smiles": "Cc1cccc(-c2[nH]c(C(C)(C)C)nc2-c2ccc3c(c2)OCO3)n1", "residual activity": 91}, {"smiles": "COc1cc2ncnc(Nc3ccc(Oc4ccccc4)cc3)c2cc1OC", "residual activity": 24}, {"smiles": "Cc1cc2ncc(-c3ccccc3)nc2cc1C", "residual activity": 84}]}, {"target": "Serine/threonine-protein kinase Chk2 (Homo sapiens) (UniProt O96017)", "details": "at 10 µM", "units": {"residual activity": "%"}, "values": [{"smiles": "Nc1n[nH]c2nnc(-c3c(-c4ccccc4)nn4ccccc34)cc12", "residual activity": 78}, {"smiles": "Cc1nc2cc3nc(-c4cccs4)cnc3cc2n1C", "residual activity": 101}, {"smiles": "N#Cc1cnc2cnc(NCc3cccnc3)cc2c1Nc1ccc(F)c(Cl)c1", "residual activity": 36}, {"smiles": "Nc1nc(Nc2ccc(S(N)(=O)=O)cc2)nn1C(=S)Nc1c(F)cccc1F", "residual activity": 0}, {"smiles": "Oc1ccc(-c2nc(-c3ccc(F)cc3)c(-c3ccncc3)[nH]2)cc1", "residual activity": 68}, {"smiles": "Cn1nc2c3c(cccc31)C(=O)c1ccccc1-2", "residual activity": 40}, {"smiles": "COc1cccc(-c2cc(=O)c3ccccc3o2)c1N", "residual activity": 72}, {"smiles": "CC[n+]1c(/C=C/N(C)c2ccccc2)n(-c2ccccc2)c2ccc(-c3nc4ccccc4s3)cc21", "residual activity": 80}, {"smiles": "O=[N+]([O-])c1ccc(-c2nc(-c3ccc(F)cc3)c(-c3ccncc3)[nH]2)cc1", "residual activity": 84}, {"smiles": "COc1cc2ncc(-c3ccccc3)nc2cc1OC", "residual activity": 88}, {"smiles": "CCC(=O)Nc1ccc2ncnc(Nc3cccc(Br)c3)c2c1", "residual activity": 87}, {"smiles": "CCOc1cc2ncnc(Nc3cccc(Br)c3)c2cc1OCC", "residual activity": 47}, {"smiles": "c1ccc(-c2n[nH]c3c2oc2ccccc23)cc1", "residual activity": 57}, {"smiles": "Nc1ccc2ncnc(NCCc3ccc(Oc4ccccc4)cc3)c2c1", "residual activity": 17}, {"smiles": "CN(C)c1ccc(/C=C2\\C(=O)Nc3ccccc32)cc1", "residual activity": 36}, {"smiles": "O=Nc1c(-c2c(O)[nH]c3ccccc23)[nH]c2ccccc12", "residual activity": 2}, {"smiles": "Cc1cncc2cccc(S(=O)(=O)N3CCCN(C(=O)CN)C[C@H]3C)c12", "residual activity": 83}, {"smiles": "O=C(Nc1cccc(Nc2nccc(Nc3cccc(C(F)(F)F)c3)n2)c1)C1CC1", "residual activity": 48}, {"smiles": "CO[C@H]1C[C@@H]2CC[C@@H](C)[C@@](O)(O2)C(=O)C(=O)N2CCCC[C@H]2C(=O)O[C@H]([C@H](C)C[C@@H]2CC[C@@H](O)[C@H](OC)C2)CC(=O)[C@H](C)/C=C(\\C)[C@@H](O)[C@@H](OC)C(=O)[C@H](C)C[C@H](C)/C=C/C=C/C=C/1C", "residual activity": 85}, {"smiles": "CCN(CC)C(=O)c1ccc(Nc2nc(OCC3CCCCC3)c3nc[nH]c3n2)cc1", "residual activity": 12}, {"smiles": "Oc1c2ccccc2c2c3c(cccc13)N=N2", "residual activity": 2}, {"smiles": "N#CC(C#N)=C(N)/C(C#N)=C/c1ccc(O)cc1", "residual activity": 85}, {"smiles": "O=C1NC(=O)/C(=C\\c2ccc3nccnc3c2)S1", "residual activity": 33}, {"smiles": "Cc1cc(Nc2nc(-c3ccccc3)nc3ccccc23)n[nH]1", "residual activity": 2}, {"smiles": "COc1ccc(OC)c2c(=S)c3ccccc3[nH]c12", "residual activity": 68}, {"smiles": "O=c1c2ccccc2[nH]c(=S)n1CCN1CCC(=C(c2ccc(F)cc2)c2ccc(F)cc2)CC1", "residual activity": 85}, {"smiles": "Cn1cc(/C=C2\\C(=O)Nc3ccc(S(N)(=O)=O)cc32)c2ccccc21", "residual activity": 1}, {"smiles": "CC(C)n1cnc2/c(=N/c3cccc(Cl)c3)nc(NCCO)[nH]c21", "residual activity": 21}, {"smiles": "COc1cc2ncnc(N3CCN(C(=O)Nc4ccc(Oc5ccccc5)cc4)CC3)c2cc1OC", "residual activity": 96}, {"smiles": "O=c1cc(-c2cccc3c2Sc2ccccc2S3)oc(N2CCOCC2)c1", "residual activity": 87}, {"smiles": "CN(C)CCCn1cc(C2=C(c3c[nH]c4ccccc34)C(=O)NC2=O)c2ccccc21", "residual activity": 16}, {"smiles": "Cc1cccc(-c2[nH]c(C(C)(C)C)nc2-c2ccc3c(c2)OCO3)n1", "residual activity": 97}, {"smiles": "COc1cc2ncnc(Nc3ccc(Oc4ccccc4)cc3)c2cc1OC", "residual activity": 8}, {"smiles": "Cc1cc2ncc(-c3ccccc3)nc2cc1C", "residual activity": 89}]}]}
